Most compounds without a hit are left out; they make up all but 4.6% or so of the library.
TRHR agonist: activates the human TRH receptor | TRHR cells, calcium flux fluo-8, FDSS agonist mode | activation, % at 2 µM | 360,000 compounds, 0.18% hits | AID 493084; note: 0% is about no effect
Target sequence (P34981 whole entry, looked up): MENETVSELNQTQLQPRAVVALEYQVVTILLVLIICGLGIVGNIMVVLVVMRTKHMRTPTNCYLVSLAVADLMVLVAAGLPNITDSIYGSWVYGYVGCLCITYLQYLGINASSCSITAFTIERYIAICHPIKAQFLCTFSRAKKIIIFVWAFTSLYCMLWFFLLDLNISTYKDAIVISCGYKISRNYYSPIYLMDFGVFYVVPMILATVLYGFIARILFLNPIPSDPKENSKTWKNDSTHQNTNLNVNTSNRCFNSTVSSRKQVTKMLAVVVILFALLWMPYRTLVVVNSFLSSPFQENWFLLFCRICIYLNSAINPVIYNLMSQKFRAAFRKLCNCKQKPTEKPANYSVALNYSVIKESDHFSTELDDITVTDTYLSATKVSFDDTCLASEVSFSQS
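TRHR-expressing cells loaded with fluo-8 calcium dye; 23 nL library compound pin-transferred, kinetic FDSS fluorescence (Ex 480/Em 530) recorded about 180 s for agonist-induced calcium release, before a 10 nM TRH EC20 addition for potentiator mode.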
D1 antag: human D1 dopamine receptor antagonism | P21728 | HEK293 TREx D1 cells, calcium flux, dopamine EC80; active compounds read low | activity change, negative = inhibition, % at 10 µM | 360,000 compounds, 3.2% hits; in the data active = activity change below about -30%; note: % is set by controls: 0 for no effect and ±100 for the full control effect
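After overnight tetracycline induction at 30 C, force-coupled D1 HEK293 cells took up a no-wash calcium dye at room temperature. Compounds were added and monitored 180 s, and the response to EC80 dopamine was then recorded.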
D1 agonist: activates the human D1 dopamine receptor | P21728 | HEK293 T-REx D1 cells, calcium flux, agonist mode | activation, % at 2 µM | 360,000 compounds, 1% hits; note: 0% is about no effect
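Inducible HEK293 T-REx D1 cells, force-coupled to calcium signalling, were plated at 4000 cells/well with tetracycline and held overnight at 30 C. After no-wash calcium dye loading, compound-evoked calcium rise over 180 s flagged agonists.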
D1 potentiator: enhances dopamine response at the human D1 receptor | potentiation, % at 10 µM | 360,000 compounds, 0.036% hits | HEK293 TREx D1 cells, calcium flux, dopamine EC20 potentiation; in the data active = potentiation above about 30%; note: 0% is about no effect
TRHR PAM: TRH receptor (human) allosteric enhancement | TRHR cells, fluo-8 calcium fluorescence, EC20 TRH enhancement | P34981 | enhancement, % at 2 µM | 360,000 compounds, 0.66% hits; in the data active = enhancement above about 30%; note: 0% is about no effect
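Enhancer read-out: after compound pinning and an initial kinetic agonist-mode read, an EC20 of TRH (10 nM final) was injected and fluo-8 calcium signal (Ex 480/Em 530) followed at 1 s/cycle for 100 cycles in TRHR-expressing cells.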
An asterisk follows results filed as active. Cut-off read from the data, not from the text of the source, unless noted: active = activation above about 30%; inactive = the rest.

What do the screens show for `COc1ccc(-n2nc3ccc(NC(=O)c4cc5ccccc5o4)cc3n2)cc1Cl`?
TRHR agonist: -2; D1 antag: -7; D1 agonist: 3; D1 potentiator: 1; TRHR PAM: 11

What do the screens show for `O=C(CCCCn1c(=O)[nH]c2ccsc2c1=O)N1CCN(c2cccc(Cl)c2)CC1`?
TRHR agonist: 0; D1 antag: -36*; D1 agonist: 4; D1 potentiator: -1; TRHR PAM: 1

What do the screens show for `COc1cc(NC(=O)c2cc(OC)c(OC)c(OC)c2)ccc1NC(=O)c1cccs1`?
TRHR agonist: 0; D1 antag: -19; D1 agonist: 0; D1 potentiator: -4; TRHR PAM: 13

What do the screens show for `CC(=O)Nc1cccc(C(=O)OCC(=O)NC(=O)Cc2ccccc2)c1`?
TRHR agonist: 0; D1 antag: -33*; D1 agonist: 0; D1 potentiator: 6; TRHR PAM: -1

How did CCOC(=O)C1=C(C)Nc2ccccc2N=C1NC(=O)Cc1ccc(OC)cc1 do in these assays?
TRHR agonist: 0; D1 antag: -81*; D1 agonist: 1; D1 potentiator: -5; TRHR PAM: -1

How did O=C(Nc1ccc(Cl)c(Cl)c1)c1ccc(Cn2cc(Cl)cn2)cc1 do in these assays?
TRHR agonist: 0; D1 antag: -7; D1 agonist: 34*; D1 potentiator: -6; TRHR PAM: 3

Results for COc1ccc2c(c1OC)C(=O)OC2CC(=O)O (configuration not stated) ?
TRHR agonist: 1; D1 antag: -30*; D1 agonist: 1; D1 potentiator: 0; TRHR PAM: -1

Results for CC1CN(c2ccc([N+](=O)[O-])nc2)CC(C)O1 (configuration not stated) ?
TRHR agonist: 0; D1 antag: -35*; D1 agonist: 1; D1 potentiator: -4; TRHR PAM: 0

How did CN(C)CCCN(C(=O)CCc1ccccc1)c1nc2ccc(Cl)cc2s1 do in these assays?
TRHR agonist: 7; D1 antag: -8; D1 agonist: 31*; D1 potentiator: -8; TRHR PAM: 4

How did C[C@@H]1C(=O)O[C@@H]2CC34[C@H]5C[C@@H](C(C)(C)C)C36[C@H](OC(=O)[C@@H]6O)OC4(C(=O)O5)[C@@]12O (some centres not stated) do in these assays?
TRHR agonist: 1; D1 antag: -38*; D1 agonist: 0; D1 potentiator: -1; TRHR PAM: 1

Results for O=c1c2cccnc2n(Cc2ccc(Cl)cc2)c(=O)n1Cc1ccc(F)cc1 ?
TRHR agonist: 0; D1 antag: -16; D1 agonist: -1; D1 potentiator: -6; TRHR PAM: 1

What do the screens show for `Cc1c(Cl)cccc1-n1ncc(C(=O)NCc2cccs2)c1C1CCN(C(=O)OC(C)(C)C)CC1`?
TRHR agonist: 1; D1 antag: 6; D1 agonist: 1; D1 potentiator: -4; TRHR PAM: 9

How did Cc1cccc(NS(=O)(=O)c2ccc3c(c2)CC(C)N3C(=O)C2CCC2)c1C (configuration not stated) do in these assays?
TRHR agonist: 2; D1 antag: -34*; D1 agonist: 13; D1 potentiator: -3; TRHR PAM: -2

What do the screens show for `COc1ccc(/C=N/n2cc(-c3ccc(OC)cc3)nc2N)cc1`?
TRHR agonist: 1; D1 antag: -38*; D1 agonist: -1; D1 potentiator: 2; TRHR PAM: 0

How did CCOc1ccc(Cn2nnc(C(=O)NCCc3ccccc3)c2N)cc1 do in these assays?
TRHR agonist: 0; D1 antag: -10; D1 agonist: 6; TRHR PAM: 1

What do the screens show for `COc1cccc(NC(=O)Nc2cc(C(=O)O)ccc2C)c1`?
TRHR agonist: -3; D1 antag: -43*; D1 agonist: 3; D1 potentiator: -6; TRHR PAM: -5

What do the screens show for `Cc1ccc2nc(Nc3cccc(C(F)(F)F)c3)c3nnnn3c2c1`?
TRHR agonist: 0; D1 antag: 1; D1 agonist: 0; D1 potentiator: -2; TRHR PAM: -4

Bioassay records from PubChem BioAssay.
